Records with an inconclusive call do not appear. Active and inactive are the calls of the source. Unless noted, calls come from the whole dose curve; as a rule, active = well fitted curve in either direction with a large enough effect (not every such curve was filed as active); inconclusive = small, poorly fitted or top-dose-only effect, or another doubt; inactive = flat fitted curve, though single readings scatter.
Assays:
[1] = AP1 Signaling Pathway (AID 357); settings: ME-180 AP-1-bla reporter, EGF-induced, beta-lactamase ratio, 5 h; at 17.2 µM (top of the series) unless noted;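 note: ME-180 reporter cells stimulated with EGF at its EC50 level; % is set by controls: 0 for no effect and ±100 for the full control effect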
In short: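 Read-out was the 460nm/530nm emission ratio (excitation 405nm) after CCF4 loading for 2.5 hours at room temperature. Cells carried an AP-1-driven beta-lactamase reporter, were stimulated with EC50 EGF plus compound for 5 hours, and AC50 values came from titrations.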

[2] = NFAT Signaling Pathway (AID 444); settings: Jurkat NFAT-bla M1, carbachol, beta-lactamase ratio, 5 h; at 17.2 µM (top of the series) unless noted;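 note: carbachol stimulus at about its EC50 of 1 µM final; % is set by controls: 0 for no effect and ±100 for the full control effect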
In short: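 Jurkat cells carrying an NFAT-driven β-lactamase reporter and co-transfected muscarinic M1 receptor were treated with compound plus carbachol (1 uM final, an EC50 level) for 5 h at 37 °C. CCF4 loading followed for 1 h at RT; 460/530 nm ratio gave %activity.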

[3] = Stat Signaling Pathway (AID 446); settings: ME-180 (cervical carcinoma) SIE beta-lactamase reporter, IL-6 stimulated, 5 h; at 17.2 µM (top of the series) unless noted;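 note: ME-180 cervical cancer cells given 40 pM IL-6 alongside compound; SIE-controlled beta-lactamase reporter measured as 460/530 nm FRET emission ratio; % is set by controls: 0 for no effect and ±100 for the full control effect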
In short: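 Normalization used AC90 stimulation (300 pM IL-6) and AC90 inhibition (125 nM pan-JAK inhibitor at 40 pM IL-6). The underlying signal is SIE-driven beta-lactamase in ME-180 cells after 5 h IL-6 exposure with compound.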

[4] = target: Glucocorticoid receptor (Homo sapiens) (UniProt P04150); test: GR-GFP Redistribution (AID 450;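 active = compounds whose dose series gives a full or clear partial fitted curve of increased nuclear translocation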; note: potency is the fitted concentration of half-maximal effect); settings: U2OS GR-GFP nuclear translocation, laser cytometry, 2 h; series mostly up to 20.6 µM
Sequence of Glucocorticoid receptor (Homo sapiens) (P04150 whole entry, looked up): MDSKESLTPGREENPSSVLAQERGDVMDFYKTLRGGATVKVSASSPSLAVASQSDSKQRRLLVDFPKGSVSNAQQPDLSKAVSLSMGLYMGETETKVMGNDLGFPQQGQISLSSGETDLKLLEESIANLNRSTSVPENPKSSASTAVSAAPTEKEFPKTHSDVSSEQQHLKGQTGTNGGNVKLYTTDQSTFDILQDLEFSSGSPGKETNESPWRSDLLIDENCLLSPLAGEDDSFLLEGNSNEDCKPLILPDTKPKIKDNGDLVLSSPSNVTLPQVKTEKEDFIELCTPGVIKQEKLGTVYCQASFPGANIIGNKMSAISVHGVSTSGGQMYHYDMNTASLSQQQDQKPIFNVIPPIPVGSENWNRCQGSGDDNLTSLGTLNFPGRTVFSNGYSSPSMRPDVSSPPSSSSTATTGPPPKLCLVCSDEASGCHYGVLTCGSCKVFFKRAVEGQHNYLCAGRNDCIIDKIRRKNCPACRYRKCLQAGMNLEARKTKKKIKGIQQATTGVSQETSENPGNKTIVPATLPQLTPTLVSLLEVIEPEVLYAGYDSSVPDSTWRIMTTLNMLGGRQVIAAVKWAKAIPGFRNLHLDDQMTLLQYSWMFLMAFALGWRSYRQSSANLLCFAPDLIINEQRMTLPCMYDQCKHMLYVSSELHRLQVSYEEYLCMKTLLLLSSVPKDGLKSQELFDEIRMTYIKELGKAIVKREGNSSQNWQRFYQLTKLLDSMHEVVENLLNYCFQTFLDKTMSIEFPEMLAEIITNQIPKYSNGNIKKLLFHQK

Cc1cc(=O)oc(C)c1C(=O)NCCNC(=O)c1c(C)cc(=O)oc1C
inactive: activity change, negative = inhibition [1] 7.25% | activity change, negative = inhibition [2] 6.33% | activity, negative = inhibition [3] 6.54% | Potency [4] > 20.6 µM

COCCCNc1nc2c(c(=O)n(C)c(=O)n2C)n1Cc1cccc(OC)c1
inactive: activity change, negative = inhibition [1] -8.39% | activity change, negative = inhibition [2] -4.82% | activity, negative = inhibition [3] -3.35% | Potency [4] > 20.6 µM

Cn1c(Cn2cnc(Cl)c2Cl)nc2ccccc21
inactive: activity change, negative = inhibition [1] 2.26% | activity change, negative = inhibition [2] -0.211% | activity, negative = inhibition [3] 7.94% | Potency [4] > 20.6 µM

CCOC(=O)C1=C(CSc2nc(C)cc(C)c2C#N)OC(N)=C(C#N)C1c1cccs1 (configuration not stated)
inactive: activity change, negative = inhibition [1] 18.8% | activity change, negative = inhibition [2] -27.2% | activity, negative = inhibition [3] -6.58% | Potency [4] > 20.6 µM

CCCOc1ccc(/C(O)=C2/C(=O)C(=O)N(CCN3CCOCC3)C2c2ccccc2)cc1 (configuration not stated)
inactive: activity change, negative = inhibition [1] -16.7% | activity change, negative = inhibition [2] 4.9% | activity, negative = inhibition [3] -4.33% | Potency [4] > 20.6 µM

CC(C)Cc1nc(N2CCOCC2)c(C#N)c2c1COC(C)(C)C2
inactive: activity change, negative = inhibition [1] 0.834% | activity change, negative = inhibition [2] -9.76% | activity, negative = inhibition [3] 4.57% | Potency [4] > 20.6 µM

CCOC(=O)CSc1nc2sc3c(c2c(=O)[nH]1)CC(C)(C)OC3
inactive: activity change, negative = inhibition [1] 6.27% | activity change, negative = inhibition [2] 6.58% | activity, negative = inhibition [3] 4.32% | Potency [4] > 20.6 µM

Cc1cccc(-c2nnc3n2N=C(c2ccc(Br)cc2)CS3)c1
inactive: activity change, negative = inhibition [1] 11.1% | activity change, negative = inhibition [2] -1.71% | activity, negative = inhibition [3] 7.64% | Potency [4] > 20.6 µM

O=C1CCCN1c1ccc(S(=O)(=O)NCc2ccco2)cc1
inactive: activity change, negative = inhibition [1] 1.18% | activity change, negative = inhibition [2] -10.1% | activity, negative = inhibition [3] 2.23% | Potency [4] > 20.6 µM

O=C(NCC(F)(F)F)N1CCOCC1
inactive: activity change, negative = inhibition [1] 6.11% | activity change, negative = inhibition [2] 0.794% | activity, negative = inhibition [3] -4.01% | Potency [4] > 20.6 µM

Cc1cc(C)nc(NC2=NCC(=O)N2c2ccccc2)n1
inactive: activity change, negative = inhibition [1] 13.1% | activity change, negative = inhibition [2] -8.71% | activity, negative = inhibition [3] 9% | Potency [4] > 20.6 µM

CC1(C)Cc2c(c(N3CCOCC3)nc3sc4c(=O)[nH]cnc4c23)CS1
inactive: activity change, negative = inhibition [1] 4.29% | activity change, negative = inhibition [2] 5.56% | activity, negative = inhibition [3] -18.3% | Potency [4] > 20.6 µM

COc1cccc(N2CCN(C(=O)c3ccc(=O)oc3)CC2C)c1 (configuration not stated)
inactive: activity change, negative = inhibition [1] 26.8% | activity change, negative = inhibition [2] -28.2% | activity, negative = inhibition [3] -1.83% | Potency [4] > 20.6 µM

O=C(c1ccccc1)c1cc(-c2ccccc2)on1
inactive: activity change, negative = inhibition [1] -5.5% | activity change, negative = inhibition [2] -10% | activity, negative = inhibition [3] -7.84% | Potency [4] > 20.6 µM

O=C(Nc1ncccc1Cl)c1cccc(F)c1
inactive: activity change, negative = inhibition [1] 2.04% | activity change, negative = inhibition [2] 4.8% | activity, negative = inhibition [3] 8.27% | Potency [4] > 20.6 µM

CCOC(=O)C(C)Oc1nc(Oc2ccccc2)nc(N(C)C)n1 (configuration not stated)
inactive: activity change, negative = inhibition [1] -9.94% | activity change, negative = inhibition [2] 11% | activity, negative = inhibition [3] 2.57% | Potency [4] > 20.6 µM

CCOC(=O)C(C)c1nc2ccccc2[nH]c1=O (configuration not stated)
inactive: activity change, negative = inhibition [1] 3.01% | activity change, negative = inhibition [2] -0.784% | activity, negative = inhibition [3] 4.12% | Potency [4] > 20.6 µM

Cn1c(Cn2cnc3ccccc32)nc2ccccc21
inactive: activity change, negative = inhibition [1] -1.15% | activity change, negative = inhibition [2] 3.95% | activity, negative = inhibition [3] -2% | Potency [4] > 20.6 µM
